The values below come from PubChem BioAssay AID2701 (National Center for Advancing Translational Sciences (NCATS), 2010).

The list shows a part of the results. Records with an inconclusive call do not appear. The source made the active and inactive calls. Calls come from the whole dose curve; as a rule, active = well fitted inhibition curve with a large enough effect; inconclusive = small, poorly fitted or top-dose-only effect, or another doubt; inactive = no such curve, though single readings can be large or run the other way.
Potency is the fitted concentration of half-maximal effect.

The target of the test is 4'-phosphopantetheinyl transferase ffp (Bacillus subtilis) (UniProt Q9F4F7). Briefly: Confirmation qHTS Assay for Inhibitors of Bacillus subtilis Sfp phosphopantetheinyl transferase (PPTase). As to conditions: Sfp PPTase enzymatic assay, qHTS titration; series mostly up to 114 µM; activity change, negative = inhibition: at the top concentration. From the text: The covalent attachment of a phosphopantetheinyl (4'-PP) arm to a variety of synthases and other proteins is a key posttranslational protein modification. The 4'-PP is installed on the proteins post-translationally from coenzyme A (CoA) on a conserved serine residue by action of phosphopantetheinyl transferase (PPTase) enzymes. Phosphopantetheinylation is essential for synthase activity, and removal of the PPTase gene precludes natural product synthesis in microorganisms, or in the case of fatty acid biosynthesis, renders the organism unviable. PPTase enzymes belong to a distinct structural superfamily. Within bacteria, these enzymes are grouped into two classes based upon primary structure, the AcpS-Type and Sfp-Type PPTases.
Sequence of 4'-phosphopantetheinyl transferase ffp (Bacillus subtilis) (Q9F4F7 whole entry, looked up): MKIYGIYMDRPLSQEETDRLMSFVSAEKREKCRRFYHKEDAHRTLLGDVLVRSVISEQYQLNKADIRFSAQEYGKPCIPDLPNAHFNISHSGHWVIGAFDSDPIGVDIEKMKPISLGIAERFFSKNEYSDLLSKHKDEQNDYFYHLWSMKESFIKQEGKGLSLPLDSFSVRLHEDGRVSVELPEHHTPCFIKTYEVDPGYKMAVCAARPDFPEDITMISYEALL
Sfp-type PPTases, corresponding to an activator of surfactin production in Bacillus subtilis, are responsible for modifying type I polyketide and nonribosomal peptide synthases of prokaryotes. Sfp-type PPTases are responsible for the activation of a variety of pathogen-associated virulence factors. Among these compounds are toxins such as mycolactone from Mycobacterium ulcerans, siderophores such as vibriobactin from Vibrio cholerae or mycobactin from Mycobacterium tuberculosis, as well as the mycolic acids which form the waxy cell wall of Mycobacteria. The biosyntheses of these natural products are considered attractive targets for drug design.
In search of small molecule Sfp-PPTase inhibitors, a fluorescence quenching assay was developed for detection of Bacillus subtilis Sfp-PPTase enzymatic activity in a miniaturized high-throughput format. The consensus ybbr acceptor peptide […] was N-terminally labeled with Black Hole Quencher-2 (BHQ-2) and used in combination with rhodamine-labeled coenzyme A as a co-substrate.
Inhibition of Sfp-PPTase was detected by recording the fluorescence intensity change over a 30-minute reaction period at a 525 nm excitation and 598 nm emission. Reagents were supplied by Michael Burkart and Timothy Foley, University of California at San Diego.
Assay Submitter: Michael Burkart, University of California, San Diego
Screening Center PI: Austin, C.P.
Screening Center: NIH Chemical Genomics Center [NCGC]
Assay Buffer: 50 mM Hepes-Na pH 7.6, 10 mM MgCl2, 0.01% Nonidet P-40, and 0.01% BSA.
3 uL of Sfp-PPTase enzyme (final concentration 15 nM) and 1 uL of substrate mixture (final concentration for rhodamine-CoA and BHQ-2-YbbR 5 uM and 12.5 uM, respectively) dispensed in columns 1, 2, 5 - 48. Columns 1 and 2 used to generate neutral control (uninhibited reaction)
Three uL of reagents, consisting of buffer (in columns 3 and 4 as negative control) and Sfp-PPTase (in columns 1, 2, 5 - 48) were dispensed into 1,536-well Greiner black solid bottom plate. Compounds (23 nL) were transferred via Kalypsys pintool equipped with 1,536-pin array. The plate was incubated for 15 min at room temperature, followed by the addition of 1 uL substrate to start the reaction. The plate was then centrifuged at 1000 rpm for 15 seconds, and the fluorescence intensity recorded on a ViewLux High-throughput CCD imager (Perkin-Elmer) using standard BODIPY optics (525 nm excitation and 598 nm emission). The plate was then incubated for 30 minutes, and a second read on the ViewLux was performed. The fluorescence intensity difference over the 30-minute period was used to calculate the respective reaction rate for each well.
Background: Quantitative high-throughput screening tests each substance at several concentrations.
Regarding `CCC(c1nnnn1Cc1ccco1)N(Cc1cc2cc(OC)ccc2[nH]c1=O)C1CCCCC1` (configuration not stated), the Potency was 9.37 µM (active).
As to `OCCN1CCN(C(=S)c2ccc(-c3ccccc3)cc2)CC1`, the Potency is 14.8 µM (active).
For the molecule `NC(=O)c1c(NC(=O)CSc2nnc(-c3ccco3)n2N)sc2c1CCCC2`, the Potency is 14.8 µM (active).
Same read-out and setting: next, `FC(F)(F)C1CCCN(c2nsc3ccccc23)C1` (configuration not stated): 2.1 µM (active); `COc1ccc(OCc2nnc3n2N=C(c2ccccc2)C(CC(=O)O)S3)cc1` (configuration not stated): 2.35 µM (active).
Take `O=c1[nH]c2ccccc2n2c(-c3ccccc3)nnc12`: the Potency was 2.1 µM (active).
Same read-out and setting: to `Cc1ccc(NC(=O)c2c(NC(=O)CCC(=O)O)sc3c2CCCCC3)cc1` belongs 14.8 µM (active); to `Cc1nn2c(c1-c1ccccc1)N=C(c1ccco1)CC2c1ccccc1` (configuration not stated), 37.3 µM (active); to `CCCOC(=O)Nc1sc2c(c1C(=O)OCC)CCC2`, 29.6 µM (active).
For the molecule `Cc1ccc(/C=C(\C#N)C(=O)Nc2cccc3ncccc23)o1`, the Potency is 26.4 µM (active).
As for `CC(C)(C)c1nnc(NC(=O)C2c3ccccc3Oc3ccccc32)s1`, the Potency was 4.69 µM (active).
For `c1ccc(-c2nc(NCc3ccco3)c3ccccc3n2)cc1`, the “activity change, negative = inhibition” value was -5.44% (inactive).
